Laboratory results taken from PubChem BioAssay AID1159580 (chemical genetic matrix, 2015).
In all, about 5,500 compounds went through this assay and about 2,000 (36%) were called active. Roughly 18% stayed inconclusive and do not appear here. No stated cut-off is given here; in the data, active means normalized growth mostly below about 0.91 (no sharp cut-off); inconclusive means no clear call, values can overlap the other calls; inactive means mostly above about 0.92. Some of the results follow.

Assay: chemical genetic growth profiling, strain panel (AID 1159580);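 further: tested at 20 µM; growth read once vehicle control cultures reached saturation at 30 °C; 1 = growth at the plate median or of vehicle wells; lower values mean less growth of the strain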
Conditions: S. cerevisiae deletion strains, growth OD
[1] = locus YAL040C, strain CLN3, hits give low values
[2] = locus YCL061C, strain MRC1 (second series), hits give low values
[3] = locus YDR150W, strain NUM1, hits give low values
[4] = locus YDR363W, strain ESC2, hits give low values
[5] = locus YER002W, strain NOP16, hits give low values
[6] = locus YJR075W, strain HOC1, hits give low values
[7] = locus YMR263W, strain SAP30, hits give low values
[8] = locus YMR307W, strain GAS1, hits give low values
[9] = locus YNL153C, strain GIM3, hits give low values
[10] = locus YNL175C, strain NOP13, hits give low values
[11] = locus YNL197C, strain WHI3, hits give low values
[12] = locus YNL224C, strain SQS1, hits give low values
[13] = locus YOR083W, strain WHI5 (second series), hits give low values
[14] = locus YAL013W, strain DEP1, hits give low values
[15] = locus YNL322C, strain KRE1, hits give low values
[16] = locus YPL241C, strain CIN2, hits give low values
[17] = locus YBR229C, strain ROT2, hits give low values
[18] = locus YDL101C, strain DUN1, hits give low values
[19] = locus YDL134C, strain PPH21, hits give low values
[20] = locus YEL061C, strain CIN8, hits give low values
[21] = locus YGR078C, strain PAC10, hits give low values
[22] = locus YHR030C, strain SLT2, hits give low values
[23] = locus YHR087W, strain rtc3, hits give low values
[24] = locus YJR043C, strain POL32, hits give low values
[25] = locus YLR039C, strain RIC1, hits give low values
[26] = locus YLR058C, strain SHM2 (second series), hits give low values
[27] = locus YLR085C, strain ARP6, hits give low values
[28] = locus YLR262C, strain YPT6, hits give low values
[29] = locus YML094W, strain GIM5, hits give low values
[30] = locus YMR219W, strain ESC1, hits give low values
[31] = locus YNL298W, strain CLA4 (second series), hits give low values
[32] = locus YNR030W, strain Alg12, hits give low values
[33] = locus YOL006C, strain TOP1, hits give low values
[34] = locus YPL055C, strain LGE1, hits give low values
[35] = locus YPR135W, strain CTF4, hits give low values

Measured: normalized growth

O=c1oc(Cl)c(Cl)c2ccccc12
inactive: [1] 1.03 | [2] 1 | [3] 0.991 | [4] 1 | [5] 1.02 | locus YGR229C, strain SMI1, hits give low values 0.968 | [6] 0.998 | [7] 1 | [8] 1 | [10] 1.01 | [11] 1.02 | [12] 0.923 | [13] 0.915
active: [9] 0.798

NC(=S)c1ccc[n+]([C@@H]2O[C@@H](COP(=O)([O-])OP(=O)(O)OC[C@H]3O[C@@H](n4cnc5c(N)ncnc54)C(OP(=O)(O)O)[C@H]3O)C(O)C2O)c1 (stereo partly drawn)
inactive: [14] 1.02 | [1] 1.03 | [2] 1.01 | [4] 1 | [5] 0.999 | [7] 0.995 | [8] 1 | [10] 1 | [11] 1.03 | [12] 1 | [15] 1.02 | [13] 0.998 | [16] 1.01

Cc1ccc(S(=O)(=O)Oc2cc(=O)n(C)c3ccccc23)cc1
active: locus YJL187C, strain SWE1, hits give low values 0.861 | [8] 0.622
inactive: [14] 0.95 | [17] 0.967 | [18] 0.967 | [19] 0.945 | [3] 0.918 | [20] 0.972 | [21] 0.955 | [22] 0.791 | [23] 0.961 | [24] 0.961 | [6] 0.96 | [25] 0.971 | [26] 0.952 | [27] 0.838 | [28] 0.918 | [29] 0.952 | [30] 0.963 | [7] 0.903 | [9] 0.954 | [31] 0.916 | [15] 0.977 | [32] 0.909 | [33] 0.808 | [34] 0.898 | [16] 0.873 | [35] 0.666

Cc1ccc(S(=O)(=O)Oc2ccc(CC#N)cc2)cc1
inactive: [14] 0.998 | [17] 0.963 | [18] 1.02 | [19] 0.978 | [3] 0.995 | [20] 0.976 | [21] 1.01 | [22] 0.974 | [23] 0.953 | [24] 1.01 | [6] 0.993 | locus YKL190W, strain CNB1, hits give low values 0.945 | [25] 0.865 | [26] 0.977 | [27] 0.929 | [28] 0.845 | [29] 0.956 | [30] 0.989 | [7] 0.995 | locus YNL128W, strain TEP1, hits give low values 0.995 | [9] 1.01 | [31] 0.977 | [15] 0.978 | [32] 0.969 | [33] 0.971 | [34] 0.958 | [16] 0.979 | [35] 0.863
